From PubChem
Sampled rows, rich in hits. Any-hit rate of the full collection: about 9.4%.
ELG1 genotoxic – genotoxicity induction in ELG1-luciferase HEK293T cells; HEK293T ELG1-luciferase reporter, luminescence, 16 h; Potency, µM (top dose mostly 46 µM), without a hit: at the highest dose activity change, positive = activation, usual class: activators; 330,000 compounds, 1.3% hits; further: % of control where 0% means no effect; nearly all actives have a fitted effect of over 60% in size
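HEK293T cells expressing luciferase-tagged ELG1 were exposed to compound or DMSO vehicle for 16 hr at 37 °C and 5% CO2. Luciferase activity was then measured with ONE-Glo after 30 min at room temperature.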
NPC1 promoter act – activates the NPC1 promoter. Huh7 NPC1 promoter luciferase reporter, 24 h. Potency, µM (series often up to 9.22 µM), inactives show top-dose activation, actives largely listed as activators. 320,000 compounds, 2.4% hits; further: % of control where 0% means no effect; nearly all actives have a fitted effect of over 60% in size
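Stably transfected Huh7 (NPC1 promoter→luciferase), 1500 cells/well in Opti-MEM + 10% FBS, 2 h settle, then compound 24 h at 37 °C. Luminescence after 10 min with Amplite reagent.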
FLuc modulator – inhibits or activates purified firefly luciferase, miR-21 counter-screen. P08659. purified FLuc, Km substrates, luminescence inhibition. Potency, µM (series often up to 57.5 µM), for inactives: at the highest dose activity change, negative = inhibition, actives largely listed as inhibitors. 360,000 compounds, 6.9% hits. AID 588342;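 further: plate controls were vehicle for no effect and reference inhibitor for full effect; nearly all actives have a fitted effect of over 55% in size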
Target sequence (P08659 whole entry, looked up): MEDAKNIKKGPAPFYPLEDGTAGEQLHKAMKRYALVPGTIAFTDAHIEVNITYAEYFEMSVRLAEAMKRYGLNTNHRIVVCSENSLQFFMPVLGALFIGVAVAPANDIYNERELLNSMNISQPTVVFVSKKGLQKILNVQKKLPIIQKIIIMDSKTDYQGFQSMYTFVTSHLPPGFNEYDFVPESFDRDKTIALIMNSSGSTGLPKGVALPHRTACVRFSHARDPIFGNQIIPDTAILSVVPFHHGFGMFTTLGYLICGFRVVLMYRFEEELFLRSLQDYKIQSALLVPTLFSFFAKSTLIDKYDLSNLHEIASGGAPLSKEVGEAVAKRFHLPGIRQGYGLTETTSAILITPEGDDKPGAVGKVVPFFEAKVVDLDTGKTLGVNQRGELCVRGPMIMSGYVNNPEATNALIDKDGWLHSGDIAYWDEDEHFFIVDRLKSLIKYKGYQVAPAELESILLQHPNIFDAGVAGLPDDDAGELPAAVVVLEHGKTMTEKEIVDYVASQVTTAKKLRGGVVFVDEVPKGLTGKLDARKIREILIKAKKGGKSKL
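Biochemical qHTS of compounds, final roughly 60 µM downward over six points, against 10 nM purified firefly luciferase using Km concentrations of substrates (10 uM D-luciferin, 10 uM ATP) in Tris acetate pH 7.5 buffer; luminescence output.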
SMN2 splice up – increases expression of the SMN2 splice variant. Potency, µM (series often up to 46.1 µM), inactives show at the highest dose activity change, positive = activation, usual class: activators. 210,000 compounds, 2.8% hits. HEK293 SMN2-luciferase splicing reporter, luminescence, 30-36 h; further: % of control where 0% means no effect; nearly all actives have a fitted effect of over 55% in size
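qHTS luciferase splicing reporter: luminescence rises when SMN2 exon 7 is included in transfected HEK293 cells. Compound exposure lasted 30-36 h at 37C, with 4.5 mM final sodium butyrate as control, followed by a ONE-Glo read.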
ELG1 repair inh – inhibitors of ELG1-dependent DNA repair in HEK293T cells. HEK293T ELG1-luciferase reporter, luminescence, 16 h; DNA damage induced by 5-fluorouridine. Potency, µM (doses to about 46.1 µM), for the others: top-dose activity change, negative = inhibition, most hits filed as inhibitors. 330,000 compounds, 2.3% hits. AID 504467; further: on the % scale 0 is the no-effect control and ±100 the full control effect; nearly all actives have a fitted effect of over 55% in size
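Cells (2,000 per well) received 5-fluorouridine plus test compound or DMSO and were incubated 16 hr at 37 °C, 5% CO2. Luciferase activity was read by luminescence 30 min after ONE-Glo addition; signal suppression marked inhibition of damage-induced ELG1 function.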
Rab9 promoter act – Rab9 promoter activation | Potency, µM (top dose mostly 9.22 µM), for the others: at the top dose activation, negative = inhibition, hits mostly activators | Huh7 Rab9 promoter-luciferase reporter, luminescence, 24 h | 320,000 compounds, 2.8% hits; further: % of control where 0% means no effect; nearly all actives have a fitted effect of over 60% in size
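Luminescence read-out: Huh7 cells stably expressing Rab9-luciferase, treated 24 h with compound at 37 °C, then lysed with luciferase reagent for 10 min at ambient before reading.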
Starred values were filed as active, the others as inactive; ? = inconclusive; / = not tested or not shown; [ ] = another dose, or the depositor's remark. The call rests on the fitted dose curve; in most records, active means well fitted curve in the direction sought with a large enough effect; inconclusive means small, poorly fitted or top-dose-only effect, or another doubt; inactive means no such curve, though single readings can be large; an effect the other way counts as inactive or inconclusive. Potency means the concentration at half of the fitted maximal effect.

SMILES	ELG1 genotoxic	NPC1 promoter act	FLuc modulator	SMN2 splice up	ELG1 repair inh	Rab9 promoter act
NS(=O)(=O)c1ccc(NC(=O)Nc2ccccc2F)cc1	/	/	/	-5%[9.22 µM]	/	/
OC1(c2cccc(C(F)(F)F)c2)CCN(c2ncnc3c2[nH]c2ccccc23)CC1	3%	1%	8%	-8%	4%	-2%
O=C(O)/C=C/C(O)c1ccc(Cl)cc1 (stereo unspecified)	-4%	4%[46.1 µM]	27µM*	-8%	16%	4%[46.1 µM]
COC(=O)N/N=C/c1cc(C)n(-c2ccc(Br)cc2)c1C	2%	1%	?	/	9%	16%
O=C(Cc1ccc(F)cc1)OCC(=O)c1cc2ccccc2o1	1%	9%	21µM*	7%	4%	2%
O=C(Nc1ccc(NC(=O)c2sc3ccccc3c2Cl)cc1)c1ccco1	23µM*	-3%	0%	-7%	?	-5%
Cc1c(C(=O)Nc2ccc3nc(N4CCOCC4)sc3c2)oc2ccccc12	-5%	1%	?	/	11µM*	-5%
Cc1c(C)n(Cc2ccccc2)c2ccc(C(=O)NCC(C)c3ccccc3)cc12 (stereo unspecified)	/	/	-10%	/	/	/
COc1cc(NC(=O)c2ccccc2F)ccc1NC(=O)c1cc2ccccc2o1	7%	-7%	4%	/	-4%	6%
c1ccc2c(c1)oc1c(Nc3ccc(CN4CCOCC4)cc3)ncnc12	2.1µM*	2.2µM*	8.5µM*	-92%	?	?
COc1cccc(-c2ccc3ncnc(NCc4cccnc4)c3c2)c1	-6%	2%	-3%	/	5.2µM*	2%
CC(C)(C)C(=O)Nc1ccc(C(=O)Nc2cccc(Oc3ccc(C(=O)O)c(C(=O)O)c3)c2)cc1	-4%	4%	1.5µM*	/	-6%	0%
Clc1ccc(OCCn2cnc3ccccc32)c(Cl)c1	?	?	27µM*	21%	?	?
c1ccc(CN2CCN(c3cnc4ccccc4n3)CC2)cc1	?	?	19µM*	/	?	?
CCCOc1ccc(/C=N/NC(=S)Nc2ccccc2[N+](=O)[O-])c(O)c1	?	3%	3.4µM*	-87%	?	-16%
O=C(O)c1cccc(S(=O)(=O)Nc2cccc3ccccc23)c1	4%	17%	24µM*	/	?	23%
Nc1n[nH]c2c1C1(CCCCC1)Cc1ccccc1-2	-10%	13%	-4%	-12%	0%	8%
CCOc1cc(N2CCOCC2)c(OCC)cc1NC(=O)c1cnccn1	-5%	/	/	/	10µM*	/
COc1ccc2c(CNCCc3ccccc3)c(C(=O)O)n(Cc3cccc(F)c3)c2c1	/	/	-11%	/	/	/
Cc1cccc(CN2CCC(Oc3ccc(C(=O)N4CCCC4)cc3)CC2)n1	1%	1%	5%	/	10%	4%
COC(=O)c1sc(-c2cccs2)cc1N	?	?	12µM*	/	?	27%
CC(=O)Nc1ccc2nc(C3CC3)n(Cc3ccc(Cl)cc3)c(=O)c2c1	?	3.5µM*	21µM*	10µM*	?	3.5µM*
CCN(CCNC(=O)CS(=O)(=O)Cc1nc(-c2cccc(OC)c2)oc1C)c1ccccc1	-12%	1%	-1%	-27%	18µM*	-3%
COC(=O)c1ccc(C(=O)OC)c(NC(=O)N2CC3CCCN3c3ccccc32)c1 (stereo unspecified)	/	/	0%	/	/	/
CSc1ccccc1NC(=O)c1cnc2n(c1=O)CCS2	4%	10%	-12%	-8%	18%	11%
SMILES	ELG1 genotoxic	NPC1 promoter act	FLuc modulator	SMN2 splice up	ELG1 repair inh	Rab9 promoter act
CCOC(=O)c1c(NC(C)=O)c2c3c(sc2n1Cc1cc(C)ccc1C)CCCC3	/	/	2%	-4%	/	/
CN(c1ccccc1)S(=O)(=O)c1cccc(NC(=O)c2cc(=O)c3ccccc3o2)c1	-16%	-4%	-1%	-48%	15µM*	-15%
Cc1cccc(-n2ncc3c(N(CCO)CCO)ncnc32)c1	?	3.2µM*	15µM*	14µM*	?	3.5µM*
Nc1cc(Cl)nc(N/N=C/c2ccccc2[N+](=O)[O-])n1	25%	?	24µM*	?	?	?
Cn1c(N2CCC(C(N)=O)CC2)nc2c1c(=O)n(Cc1ccc(Cl)cc1)c(=O)n2C	1%	-2%	4%	11%	-16%	-3%
O=C(O)c1cc(Sc2ccc(Br)cc2)nc2ccccc12	-1%	-3%	?	-5%	12%	-7%
O=C(N/N=C/c1ccc(Cl)cc1)c1sccc1OCc1ccc(F)cc1	?	-15%	?	?	?	-11%
CCOC(=O)c1ccc(NC(=O)Cc2ccc(-n3c(CC)nc4cccnc43)cc2)cc1	/	/	-12%	/	/	/
Cc1cc(C(=O)Nc2sc3c(c2C#N)CCC(C)C3)cs1 (stereo unspecified)	4.6µM*	1.3µM*	?	4µM*	?	0.56µM*
COCCN(C(=O)Cc1cccs1)C(C(=O)NCc1ccc(OC)cc1)c1ccc(C)cc1 (stereo unspecified)	-3%	-1%	3%	?	?	0%
CC(C)n1cc(CN2CCN(C)C(CCO)C2)c2ccccc21 (stereo unspecified)	-3%	-2%	5%	/	-8%	1%
C=CC1=C2C=C(C3CC3)N(CCN3CCOCC3)C=C2C(=O)C(C)(OC(=O)c2ccco2)C1=O (stereo unspecified)	/	/	/	-1%[9.22 µM]	/	/
COc1ccc(NC(=O)Nc2cccc(-c3cn4cccnc4n3)c2)cc1	/	/	1.7µM*	5%	/	/
CCOc1ccc(C2/C(=C(/O)c3ccc(S(=O)(=O)N4CCCCC4)cc3)C(=O)C(=O)N2CCCOC)cc1OC (stereo unspecified)	0%	-2%	2%	/	1%	0%
CC(C)(C)OC(=O)N1CCC(c2c(C(=O)NC3CCCCC3)cnn2-c2cccc(Cl)c2)CC1	/	/	-2%	/	/	/
COC(=O)c1sccc1S(=O)(=O)N1CCN(c2cccc(C)c2)C(C)C1 (stereo unspecified)	/	/	-3%	/	/	/
CCC(=O)Nc1ccc(/C(C)=N\NC(=O)c2ccc(C)s2)cc1	5%	4%	-4%	/	-1%	30%
Cc1oc(-c2ccc(C(=O)NCc3ccccc3F)cc2)nc1COc1ccccc1	/	/	-1%	/	/	/
COc1cccc(NC(=O)Cn2c(=O)n(Cc3ccc(C(=O)NCc4ccc5c(c4)OCO5)cc3)c(=O)c3ccccc32)c1	/	/	0%	-5%	/	/
Cc1cccc(C(=O)Nc2nnc(-c3cccnc3)o2)c1	0%	1%	?	9%	-23%	10%
